PGC1a acetyl inh = inhibitors of PGC1a acetylation signal, primary screen, cell-based, U2OS, AlphaScreen, inhibitor mode | hit rate 0.17% among 350,000 | AlphaScreen anti-acetyl-lysine; with virally co-expressed GCN5 acetyltransferase | AID 651687, 2012 | inhibition, % at 15.6 µM;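 active = every replicate shows inhibition of at least 40%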;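 also: 0% = neutral control wells and 100% = positive control wells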
rRNA inh HTS = reduced GFP signal of wild-type E. coli, primary screen, bacterial rRNA inhibitor project, GFP/RFP fluorescence, OD600, single point; E. coli WT GFP vs humanized-ribosome RFP mutants, 24 h; stronger effect = lower value; DMSO median 0, no signal -100; GFP signal change (wild-type ribosome), % (concentration not given with the values); hit rate 1.6% among 350,000;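 active = significant combined selectivity score with lowered wild-type GFP, culture density cut under 30%, mutant RFP and density less affected; inactive = any of these conditions unmet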
INS-1E GSIS act = GLuc luminescence reporter in INS-1E cells, primary screen for activators of glucose-dependent secretion of insulin; activation, % at 16.6 µM; INS-1E GLuc reporter insulin secretion, 2-3 h; AID 743287, 2014; hit rate 0.61% among 370,000;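 active = lowest replicate activation of at least 40%, so every replicate reaches that level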;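 also: 0% = median of neutral control wells and 100% = median of IBMX positive control wells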
ERAP1 inh = human ERAP1 aminopeptidase inhibitors, primary screen, biochemical, single point, plate reader. Endoplasmic reticulum aminopeptidase 1 (Homo sapiens), Q9NZ08. recombinant ERAP1, Leu-AMC fluorescence, 60 min. inhibition, % at 10.7 µM. hit rate 0.15% among 340,000;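 active = mean replicate inhibition of at least 30%, or all replicates individually reaching that 30% level; inactive = mean below 30% and not every replicate reaching it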;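 also: 0% = neutral control wells and 100% = L-leucinethiol positive control wells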
DENV2 CPE rescue = inhibitors of DENV2 cytopathic effect, primary screen, cell-based, plate reader, single concentration | DENV2-infected cells, cytopathic effect rescue | CPE inhibition, % at 9.99 µM | hit rate 1.7% among 350,000; in the data active = CPE inhibition above about 20%, passing the limit was not always enough; tested in BHK-21 cells;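 also: 0% = median of neutral control wells and 100% = median of positive control wells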
CaV13 FRET inh = Disruptors of the CACNA1D IQ motif to Ca2+-dependent inactivation inhibitor domain association, primary screening, Förster resonance energy transfer in intact living …; HEK cells, CFP/YFP FRET ICDI-IQ, plate reader, 10 min; percent FRET-ratio fall versus neutral wells; inhibition, % at 12.3 µM; hit rate 0.098% among 340,000;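 active = mean replicate inhibition of at least 30% and at least 1% of replicates passing that level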;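 also: 0% = median of the neutral control wells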
* marks the source's active call; other numbers are inactive results; ? = inconclusive; nt = no result given; ! = not active in a repeat. Only some compounds are listed: those with a hit (about 3.2% of all), similar ones and a draw of the others.

SMILES	PGC1a acetyl inh	rRNA inh HTS	INS-1E GSIS act	ERAP1 inh	DENV2 CPE rescue	CaV13 FRET inh
O=C1[C@H]2[C@@H](/C=C/c3ccccc3)N3C(=O)CN(CCO)C(=O)[C@@]3(Cc3ccccc3)[C@H]2C(=O)N1c1ccccc1	16	-1	nt	nt	56*	-5
CC(=O)N(C)C[C@@H]1Oc2ccc(NS(C)(=O)=O)cc2C(=O)N(C)C[C@H]1C	nt	0	5	nt	nt	nt
CC(=O)C1=C(C)N(Cc2ccc(Cl)cc2)C(=S)NC1c1ccc(Cl)cc1 (stereo not given)	nt	4	-32	-1	55*	-2
O=C(N[C@@H]1CC[C@@H](CCNS(=O)(=O)c2cccc(Cl)c2)O[C@H]1CO)c1ccccc1	1	-3	1	1	77*	nt
CCCN1[C@@H]2c3ccc(-c4cccc(C(=O)N(C)C)c4)c(=O)n3C[C@@H]2[C@@H](CO)[C@@H]1C(=O)OC	1	3	1	1	-3	nt
COc1cccc(C(=O)Nc2ccc3c(c2)OC[C@@H](C)N(C)C[C@H](C)[C@@H](OC)CN(C)C3=O)c1	-3	1	2	0	-4	nt
CCNC(=S)N/N=C/c1cn(Cc2ccc(F)cc2)c2ccccc12	nt	nt	nt	-6	2	-3
COc1cccc(S(=O)(=O)N[C@@H]2C=C[C@@H](CC(=O)NC3CCC3)O[C@H]2CO)c1	-7	1	-17	2	2	nt
O=C1CCC(=O)N(O)CCCCCNC(=O)CCC(=O)N(O)CCCCNC(=O)CCC(=O)N(O)CCCCCN1	6	nt	nt	-1	87*	nt
CCC(=O)N1C[C@@H](C)[C@H](OC)CN(C)C(=O)c2ccc(NC(=O)Nc3ccc(Cl)cc3)cc2OC[C@H]1C	19	7	-21	nt	nt	nt
c1ccc(COn2nnc3ccccc32)c(COn2nnc3ccccc32)c1	-5	-43*	-24	0	1	-7
CN(Cc1ccccc1)c1ncnc(N)c1[N+](=O)[O-]	34	-2	44*	2	6	-3
Cc1ccccc1-c1ccc(C2[C@@H]3CN(C(=O)Nc4cccc(F)c4)C[C@H]2N3)cc1 (stereo not given in full)	-41	-63	93*!	-5	?	nt
C(=N\NC1=Nc2cccc3cccc1c23)/c1ccccc1	nt	nt	11	nt	nt	-10
CCCCCCCNC(=O)C1(CC2CC(c3cccc(Br)c3)=NO2)CCN(C(=O)CCCCCBr)CC1 (stereo not given)	-8	-20*	18	-1	-6	-5
C[C@H]1CN([C@@H](C)CO)C(=O)CCCn2nncc2CO[C@@H]1CN(C)C(=O)C1CC1	6	0	-1	-2	-3	nt
CCC(=O)N1CC[C@H]2[C@H](CO)Nc3ccc(C#Cc4cccc(OC)c4)cc3[C@H]21	nt	0	-2	nt	nt	nt
COc1ccc(S(=O)(=O)Nc2ccc3c(c2)C(=O)N([C@@H](C)CO)C[C@@H](C)[C@@H](CN(C)Cc2ccc4c(c2)OCO4)OCCCC[C@H](C)O3)cc1	-10	1	-25	-4	22*	nt
Cc1cccc(NCc2ccccc2)c1	-5	7	95*	-3	-4	-5
COc1ccc2c3c(n(C)c2c1)[C@@H](CO)N(C(=O)c1ccccn1)CC31CCN(C)CC1	-6	9	1	nt	35*	nt
Cc1noc(C)c1NC(=O)Nc1cccc2c1O[C@H](CN(C)Cc1ccc(Oc3ccccc3)cc1)[C@H](C)CN([C@@H](C)CO)C2=O	100*	-4	-31	-1	2	nt
C/C(=N\NC(=O)CC1N=C(Cc2ccccc2)NNC1=O)c1ccccc1 (stereo not given)	2	nt	nt	nt	nt	-5
Cc1ccc(C)c(S(=O)(=O)N(C(=O)c2ccncc2)c2ccc(OC(=O)c3ccncc3)cc2)c1	44*	2	nt	5	-1	-4
CCN(CC)S(=O)(=O)c1cccc2cccnc12	nt	nt	nt	nt	nt	-4
COc1ccc(NC(=O)N(C)C[C@H]2Oc3ccc(NC(=O)Nc4ccc(C(F)(F)F)cc4)cc3CC(=O)N([C@@H](C)CO)C[C@@H]2C)cc1	4	-1	-14	2	-3	nt

Assay outcomes as filed in PubChem BioAssay.
